Test results published in publication PMC10812921, “Transcriptional Coactivator BOB1 (OBF1, OCA-B) Modulates the Specificity of DNA Recognition by the POU-Domain Factors OCT1 and OCT2 in a Monomeric Configuration”.

What was measured:
[1] = molecular target: POU1 (OCT1 POU domain) (human, UniProt P14859 260-458); assay: EMSA-SELEX-seq; no BOB1; 20 mM Tris-HCl pH 7.6, 140 mM NaCl, 10% glycerol, 0.5 mM EDTA, 0.05% Triton X-100, 0.1 mg/mL BSA, 0.1 mg/mL poly(dI-dC), 5 mM DTT, room temperature, 20 min; high values mean tight binding; details: protein: recombinant; dsDNA, one strand shown
POU1 (OCT1 POU domain), sequence (P14859 260-458): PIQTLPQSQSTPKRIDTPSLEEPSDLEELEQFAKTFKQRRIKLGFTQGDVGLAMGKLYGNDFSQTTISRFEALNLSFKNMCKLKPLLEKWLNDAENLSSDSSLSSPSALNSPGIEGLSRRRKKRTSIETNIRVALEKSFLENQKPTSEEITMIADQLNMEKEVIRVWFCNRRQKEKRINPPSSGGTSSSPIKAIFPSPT
In short: (§1)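 Binding preference means the percentage of sequenced 8-mers matching a motif pattern. Tagged POU-domain proteins (30 ng), expressed in E. coli BL21, purified under denaturing conditions and renatured, were mixed with 300 ng of a PCR-amplified double-stranded random 35-nt library, with or without 28 ng coactivator protein, for 20 min at RT in 20 μL Tris–HCl pH 7.6 binding buffer. Selection was repeated over four rounds of excising complex bands from native 6% PAGE, eluting and PCR amplification, followed by Illumina sequencing.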

[2] = molecular target: T1, POU2 (OCT2 POU domain) (human, UniProt P09086 175-386); assay: as above; details: protein: recombinant; dsDNA, one strand shown
T1 sequence: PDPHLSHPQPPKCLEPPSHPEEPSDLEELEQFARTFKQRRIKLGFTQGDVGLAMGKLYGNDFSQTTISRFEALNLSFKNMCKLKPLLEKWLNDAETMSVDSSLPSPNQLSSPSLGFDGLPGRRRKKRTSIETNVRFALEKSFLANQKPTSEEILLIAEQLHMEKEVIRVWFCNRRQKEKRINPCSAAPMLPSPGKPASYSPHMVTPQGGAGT
In short: as §1

[3] = molecular target: POU1 (OCT1 POU domain);BOB1 (OBF1, OCA-B) (human;human, UniProt P14859;Q16633 260-458;1-256, |); assay: EMSA-SELEX-seq; with BOB1 (ternary complex band); 20 mM Tris-HCl pH 7.6, 140 mM NaCl, 10% glycerol, 0.5 mM EDTA, 0.05% Triton X-100, 0.1 mg/mL BSA, 0.1 mg/mL poly(dI-dC), 5 mM DTT, room temperature, 20 min; high values mean tight binding; details: protein: recombinant;recombinant; copies: 1;1; dsDNA, one strand shown
In short: as §1

[4] = molecular target: T2, POU2 (OCT2 POU domain);BOB1 (OBF1, OCA-B) (human;human, UniProt P09086;Q16633 175-386;1-256, |); assay: as above; details: protein: recombinant;recombinant; copies: 1;1; dsDNA, one strand shown
T2 sequence 1: T1 sequence
T2 sequence 2: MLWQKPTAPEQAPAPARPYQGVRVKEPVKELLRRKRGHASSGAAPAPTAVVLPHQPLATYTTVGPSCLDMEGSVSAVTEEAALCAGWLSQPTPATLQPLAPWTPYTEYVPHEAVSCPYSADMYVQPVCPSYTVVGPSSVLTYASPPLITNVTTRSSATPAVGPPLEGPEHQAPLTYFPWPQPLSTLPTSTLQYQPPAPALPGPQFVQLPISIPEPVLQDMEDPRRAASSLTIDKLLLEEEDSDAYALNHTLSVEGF
In short: as §1

Sequence | binding signal [1] | binding signal [2] | binding signal [3] | binding signal [4]
ATCGAAAA | 0.0511 % of ANNNNAAN 8-mers | 0.0564 % of ANNNNAAN 8-mers | 0.0441 % of ANNNNAAN 8-mers | 0.0454 % of ANNNNAAN 8-mers
AGACTAAA | 0.0374 % of ANNNNAAN 8-mers | 0.0443 % of ANNNNAAN 8-mers | 0.0297 % of ANNNNAAN 8-mers | 0.0289 % of ANNNNAAN 8-mers
ACTAAAAG | 0.0282 % of ANNNNAAN 8-mers | 0.0368 % of ANNNNAAN 8-mers | 0.0332 % of ANNNNAAN 8-mers | 0.0297 % of ANNNNAAN 8-mers
ATGACAAC | 0.0259 % of ANNNNAAN 8-mers | 0.0207 % of ANNNNAAN 8-mers | 0.0277 % of ANNNNAAN 8-mers | 0.0355 % of ANNNNAAN 8-mers
ATCCTAAA | 0.0267 % of ANNNNAAN 8-mers | 0.0328 % of ANNNNAAN 8-mers | 0.0285 % of ANNNNAAN 8-mers | 0.0421 % of ANNNNAAN 8-mers
AGACAAAA | 0.0675 % of ANNNNAAN 8-mers | 0.0489 % of ANNNNAAN 8-mers | 0.0808 % of ANNNNAAN 8-mers | 0.0322 % of ANNNNAAN 8-mers
ACGATAAA | 0.037 % of ANNNNAAN 8-mers | 0.0432 % of ANNNNAAN 8-mers | 0.0324 % of ANNNNAAN 8-mers | 0.0487 % of ANNNNAAN 8-mers
ACCTCAAA | 0.0149 % of ANNNNAAN 8-mers | 0.0155 % of ANNNNAAN 8-mers | 0.0191 % of ANNNNAAN 8-mers | 0.0256 % of ANNNNAAN 8-mers
ATGAGAAC | 0.0404 % of ANNNNAAN 8-mers | 0.0552 % of ANNNNAAN 8-mers | 0.03 % of ANNNNAAN 8-mers | 0.0388 % of ANNNNAAN 8-mers
ATATAAAC | 0.0637 % of ANNNNAAN 8-mers | 0.0719 % of ANNNNAAN 8-mers | 0.055 % of ANNNNAAN 8-mers | 0.0652 % of ANNNNAAN 8-mers
ACTAAAAA | 0.0439 % of ANNNNAAN 8-mers | 0.0409 % of ANNNNAAN 8-mers | 0.0468 % of ANNNNAAN 8-mers | 0.0388 % of ANNNNAAN 8-mers
ACTCAAAG | 0.0336 % of ANNNNAAN 8-mers | 0.0242 % of ANNNNAAN 8-mers | 0.0367 % of ANNNNAAN 8-mers | 0.0165 % of ANNNNAAN 8-mers
AACTAAAG | 0.024 % of ANNNNAAN 8-mers | 0.0311 % of ANNNNAAN 8-mers | 0.0293 % of ANNNNAAN 8-mers | 0.0355 % of ANNNNAAN 8-mers
ACTTCAAG | 0.0194 % of ANNNNAAN 8-mers | 0.0236 % of ANNNNAAN 8-mers | 0.0168 % of ANNNNAAN 8-mers | 0.0256 % of ANNNNAAN 8-mers
AGTCCAAA | 0.0256 % of ANNNNAAN 8-mers | 0.0299 % of ANNNNAAN 8-mers | 0.0332 % of ANNNNAAN 8-mers | 0.0281 % of ANNNNAAN 8-mers
ACCACAAA | 0.0141 % of ANNNNAAN 8-mers | 0.0196 % of ANNNNAAN 8-mers | 0.014 % of ANNNNAAN 8-mers | 0.0198 % of ANNNNAAN 8-mers

Sequence | binding signal [1] | binding signal [2] | binding signal [3] | binding signal [4]
ACATCAAG | 0.024 % of ANNNNAAN 8-mers | 0.0351 % of ANNNNAAN 8-mers | 0.0265 % of ANNNNAAN 8-mers | 0.033 % of ANNNNAAN 8-mers
ACGTAAAC | 0.0358 % of ANNNNAAN 8-mers | 0.0299 % of ANNNNAAN 8-mers | 0.0433 % of ANNNNAAN 8-mers | 0.0405 % of ANNNNAAN 8-mers
ATATAAAT | 0.16 % of ANNNNAAN 8-mers | 0.222 % of ANNNNAAN 8-mers | 0.108 % of ANNNNAAN 8-mers | 0.116 % of ANNNNAAN 8-mers
ATGTGAAG | 0.0484 % of ANNNNAAN 8-mers | 0.0627 % of ANNNNAAN 8-mers | 0.046 % of ANNNNAAN 8-mers | 0.0429 % of ANNNNAAN 8-mers
ACAGGAAC | 0.0244 % of ANNNNAAN 8-mers | 0.0265 % of ANNNNAAN 8-mers | 0.0222 % of ANNNNAAN 8-mers | 0.0239 % of ANNNNAAN 8-mers
ATACTAAC | 0.0347 % of ANNNNAAN 8-mers | 0.0293 % of ANNNNAAN 8-mers | 0.0304 % of ANNNNAAN 8-mers | 0.0396 % of ANNNNAAN 8-mers
ATCGGAAC | 0.0175 % of ANNNNAAN 8-mers | 0.0242 % of ANNNNAAN 8-mers | 0.023 % of ANNNNAAN 8-mers | 0.0231 % of ANNNNAAN 8-mers
ATCCGAAT | 0.0542 % of ANNNNAAN 8-mers | 0.0748 % of ANNNNAAN 8-mers | 0.0496 % of ANNNNAAN 8-mers | 0.066 % of ANNNNAAN 8-mers
AAGCCAAC | 0.0137 % of ANNNNAAN 8-mers | 0.0161 % of ANNNNAAN 8-mers | 0.0109 % of ANNNNAAN 8-mers | 0.0107 % of ANNNNAAN 8-mers
AGAACAAT | 0.0378 % of ANNNNAAN 8-mers | 0.0414 % of ANNNNAAN 8-mers | 0.0293 % of ANNNNAAN 8-mers | 0.038 % of ANNNNAAN 8-mers
ACCAAAAT | 0.0446 % of ANNNNAAN 8-mers | 0.0397 % of ANNNNAAN 8-mers | 0.055 % of ANNNNAAN 8-mers | 0.0537 % of ANNNNAAN 8-mers
AATGAAAC | 0.0461 % of ANNNNAAN 8-mers | 0.0719 % of ANNNNAAN 8-mers | 0.0433 % of ANNNNAAN 8-mers | 0.0487 % of ANNNNAAN 8-mers
ATAGCAAT | 0.0515 % of ANNNNAAN 8-mers | 0.0495 % of ANNNNAAN 8-mers | 0.0445 % of ANNNNAAN 8-mers | 0.0487 % of ANNNNAAN 8-mers
ACAAAAAG | 0.0549 % of ANNNNAAN 8-mers | 0.0489 % of ANNNNAAN 8-mers | 0.0683 % of ANNNNAAN 8-mers | 0.0429 % of ANNNNAAN 8-mers
AAATTAAA | 0.328 % of ANNNNAAN 8-mers | 0.349 % of ANNNNAAN 8-mers | 0.213 % of ANNNNAAN 8-mers | 0.217 % of ANNNNAAN 8-mers
AATCGAAA | 0.0622 % of ANNNNAAN 8-mers | 0.0512 % of ANNNNAAN 8-mers | 0.0613 % of ANNNNAAN 8-mers | 0.0438 % of ANNNNAAN 8-mers
